# Screening data as filed in PubChem BioAssay.
# TTR transcr act = activators of transthyretin transcription; 1.3% of 92,000 active; SH-SY5Y TTR promoter Gaussia luciferase, luminescence; 100% = recombinant luciferase protein wells; activation, % at 16.7 µM;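 active = activation above the mean of all tested compounds plus 3 SD, cut at about 9.5% in these data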;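 also: cells exposed to compounds for one day before reading; 0% = median of all test compound wells on the plate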
# TTR inh HuH7 = counter-screen for TTR activators: TTR transcription inhibitors in HuH7 cells | shares compounds with TTR transcr act | HuH7 TTR promoter-Gaussia luciferase reporter, luminescence | inhibition, % at 16.7 µM | 4% of 1,100 active | AID 1117279;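 active = average inhibition above the solvent-only control wells' mean plus 3 SD, cut at about 15% in these data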;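 also: 0% = cells with DMSO only and 100% = cells with inhibitor control FD; inhibitors lower well luminescence so higher value means more inhibition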
# TTR up confirm = human TTR transcription activation, confirmation. shares compounds with TTR transcr act. SHSY5Y TTR promoter Gaussia luciferase, luminescence; 100% = purified Lucia enzyme wells, no cells. activation, % at 16.7 µM. 1,100 tested, under 10 active;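 active = mean activation above a set limit taken from the earlier primary screen, cut at about 11% in these data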;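 also: 0% = DMSO-treated cells and 100% = recombinant Lucia luciferase without cells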
# Starred values were filed as active, the others as inactive. The full list was thinned out, with hits kept by preference.
SMILES,TTR transcr act,others
Cn1c(O)c(/C=C2\C=Nc3ccccc32)c(=O)n(C)c1=O,-0.3,
Cc1nn(C)c(C)c1P(=S)(c1c(C)nn(C)c1C)N(C)C,9.9*,TTR inh HuH7=-4.3;TTR up confirm=-0.8
O=P(Oc1ccccc1)(N1CCOCC1)N1CCOCC1,-1.1,
CCN1CCN(c2nc([N+](=O)[O-])nn2C)CC1,14.2*,TTR inh HuH7=-3.5;TTR up confirm=-0.3
O=C1CC23c4ccccc4N4C(=O)CC5OCC=C6CN1C2CC6C5C43 (stereo unspecified),-1.4,
CCc1cc(OC)c(CCN)cc1OC,1.7,
COC(=O)C1C(OC(=O)c2ccccc2)CC2CCC1[N+]2(C)C (stereo unspecified),-0.4,
CC1C2Cc3ccc(O)cc3C1(C)CCN2CC1CC1 (stereo unspecified),1.3,
O=C(CNC(=O)OCc1ccccc1)NC(Cc1ccccc1)P(=O)(Oc1ccccc1)Oc1ccccc1 (stereo unspecified),-2.1,
